# AMPAR-TARP mod = modulators of AMPA receptor GluA2-stargazin complexes; calls only at 30 µM; actives 3.5% (n = 40,000); O88602+P19491; HEK293 GluA2+stargazin, membrane potential dye (FDSS), glutamate EC50; hits were called plate by plate, in both directions;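 active = any of four per-well response measures lying three or more SD from its plate-wide compound average, in either direction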
# GIRK2 act = Activates human GIRK2-containing potassium channels; P48051; HEK293 GIRK2/NPY4 cells, thallium flux fluorescence; activation (% efficacy), % for hits at 37.5 µM; 34,000 tested, under 10 active; AID 1259324;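 active = primary screen hit, no activity in plain HEK293 cells, and in GIRK2-only cells above 5% efficacy rising with concentration; inactive = the rest, including fluorescent compounds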;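 note: efficacy is normalized control-subtracted fluorescence 15 s after thallium addition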
# Target sequence (P48051 whole entry, looked up): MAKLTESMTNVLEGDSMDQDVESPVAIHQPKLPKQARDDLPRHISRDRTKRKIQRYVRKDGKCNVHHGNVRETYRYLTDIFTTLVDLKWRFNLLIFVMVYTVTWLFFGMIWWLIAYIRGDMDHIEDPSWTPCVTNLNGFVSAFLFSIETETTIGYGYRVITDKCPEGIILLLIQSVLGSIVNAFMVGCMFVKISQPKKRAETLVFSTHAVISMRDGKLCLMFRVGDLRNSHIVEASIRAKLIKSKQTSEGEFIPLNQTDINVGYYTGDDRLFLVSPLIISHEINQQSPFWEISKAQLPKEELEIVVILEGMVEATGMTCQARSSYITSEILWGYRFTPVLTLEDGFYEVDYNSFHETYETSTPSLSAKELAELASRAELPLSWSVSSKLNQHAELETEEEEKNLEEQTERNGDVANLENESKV
# Calls only; . = inactive; / = no result given; + = active, no number. The entries come from a sample that favours hits as a whole.
SMILES,AMPAR-TARP mod,GIRK2 act
COc1ccc(C(=O)Nc2nnc(-c3ccc(SC)cc3)o2)cc1OC,.,.
COc1ccccc1NC(=O)CSc1nnc(-c2cc(C)oc2C)o1,.,.
COc1ccc(S(=O)(=O)N2CCN(c3ccc(-c4ccncc4)nn3)CC2)cc1C,+,.
Cc1ccc2nc(NC(=O)c3ccc(S(=O)(=O)C(C)C)cc3)sc2c1,+,/
O=C(NCCOCCO)C(=O)Nc1c2c(nn1-c1ccc(Cl)cc1)CS(=O)(=O)C2,.,/
C#CCn1c(C2CC(=O)N(C(C)(C)C)C2)nc2ccccc21 (centres undefined),.,/
CCSc1nn(CC(=O)Nc2cccc(C)c2C)c(N)c1S(=O)(=O)c1ccccc1,.,.
CC(=O)Nc1ccc(S(=O)(=O)NCC2CCN(Cc3ccco3)CC2)cc1,.,.
O=C(Cn1c(=O)n(C2CC2)c(=O)c2nscc21)Nc1ccc(F)c(Cl)c1,+,.
O=C(NCC(O)(c1ccccc1)C1CC1)c1cc(-c2ccccc2)on1 (centres undefined),.,/
CC(C)N1CCC(CNC(=O)C(=O)NCCN2CCOCC2)CC1,.,.
CCc1nc2sc(C(c3ccccc3Cl)N3CCCCC3)c(O)n2n1 (centres undefined),.,.
Cc1cc(C)c(NC(=O)Cn2c(=O)n(C3CC3)c(=O)c3nscc32)c(C)c1,.,.
COc1ccc(-c2nnc(NC(=O)c3ccc(S(=O)(=O)C(C)C)cc3)o2)cc1OC,+,.
CCCS(=O)(=O)N1CCCc2cc(NC(=O)NCCCc3ccccc3)ccc21,+,.
CN(C)c1ccc(/C=C2\SC(=S)N(c3ccc(O)cc3)C2=O)cc1,+,/
COc1ccc(C(=O)Nc2nnc(-c3ccc(Br)s3)o2)cc1OC,+,.
Cn1nc(C2CCCN(C(=O)c3cc4ccccc4oc3=O)C2)n(-c2ccccc2)c1=O (centres undefined),.,.
CCOC(=O)c1sc2cccc(F)c2c1S(=O)(=O)Nc1ccc(OC)c(Cl)c1,.,/
O=C(NCC1CCN(Cc2ccsc2)CC1)c1cnccn1,/,.
Cc1ccc(S(=O)(=O)NCCC(=O)N/N=c2\sc3ccccc3n2C)cc1,/,.
COCCn1c(=O)c2c(nc(-n3nc(C)cc3C)n2C)n(C)c1=O,+,/
Cc1ccc(C)c(NC(=O)C(=O)NCCc2ccc3c(c2)CCCN3C)c1,.,/
COc1ccc(NC(=O)C(C)Sc2nnnn2-c2ccc(Cl)cc2)cc1 (centres undefined),.,/
O=S(=O)(C1CC1)N1CCN(CCn2ccnc2)CC1,/,.
SMILES,AMPAR-TARP mod,GIRK2 act
COCC(=O)Nc1cc(-c2ccco2)nn1-c1nc(C)cc(=O)[nH]1,.,.
Fc1ccccc1Nc1nc(N2CCOCC2)c2ccccc2n1,+,/
COc1ccc(NC(=O)CS(=O)(=O)c2ccc(Cl)s2)c(OC)c1,.,.
O=C(C(=O)N1CCOCC1)c1cn(CC(=O)N2CCOCC2)c2ccccc12,.,/
CCc1cc2c(N3CCN(c4nc(C)cc(C)n4)CC3)ncnc2s1,.,/
COc1ccccc1C(=O)NCCNc1ccc(Nc2cccc(C)n2)nn1,/,.
COc1ccc2nc(-c3ccc(C)c(NS(=O)(=O)c4ccc(C(C)=O)cc4)c3)cn2n1,+,.
COc1cc(OC)cc(C(=O)Nc2nnc(-c3ccc(OC)c(OC)c3)o2)c1,+,.
COC(=O)C(C)Oc1ccc2c(c1)O/C(=C\c1cc(OC)c(OC)c(OC)c1)C2=O (centres undefined),.,/
Cc1ccc2nc(N3CCN(C(=O)c4cc(C)no4)CC3)sc2c1,.,.
Cc1cccc(NC(=O)Cn2cccc(-c3nc(-c4ccc(Br)cc4)no3)c2=O)c1,.,.
O=C(NCCn1ncc2c(N3CCCC3)ncnc21)C1COc2ccccc2O1 (centres undefined),.,/
CS(=O)(=O)c1ccc(CC(=O)Nc2nc(-c3ccc(Cl)s3)cs2)cc1,.,/
CCc1ccc(S(=O)(=O)NCC2CCN(C3CCCC3)CC2)s1,+,.
O=C(COc1ccccc1)NCCn1ncc2c(N3CCCCCC3)ncnc21,.,.
CS(=O)(=O)Nc1cccc(NC(=O)COc2ccc3c(c2)C(=O)CC3)c1,.,.
COC(=O)c1sccc1NC(=O)CN1CCCN(Cc2ccccc2)S1(=O)=O,.,/
Cc1ccc(OCc2ccc(C(=O)Nc3ccccc3C)o2)cc1,.,/
O=C(Nc1nnc(Cc2cccs2)o1)c1cc(Cl)sc1Cl,.,.
COC(=O)c1ccccc1N=Nc1c(N)[nH]n(-c2ccccc2)c1=O,+,/
O=C(NCc1cccc2ccccc12)Nc1ccc2c(c1)N(C(=O)c1ccccc1)CCC2,/,.
CCOc1ccc2ccccc2c1C(=O)NCc1ccsc1,+,.
CC(C)Cc1cnc2c(c1SCC(=O)N(C(C)C)C(C)C)c(=O)n(C)c(=O)n2C,+,/
O=C(NCc1cccc2ccccc12)NCC1CCN(C(=O)COc2ccccc2)CC1,+,.

# Compound activity deposited in PubChem by several laboratories.
